# Compound activity from PubChem.
# Mtb FBA inh – Mtb fructose-bisphosphate aldolase inhibition. inhibition, % at 1 µM. 360,000 tested, 2.3% active. purified M. tuberculosis FBA, fluorescence read-out. AID 588726
# UGM FP inh – blocks M. tuberculosis UGM enzyme. purified UGM, fluorescence polarization probe displacement. P9WIQ1. inhibition, % at 10 µM. 320,000 tested, 0.06% active; in the data active = inhibition above about 10%, passing the limit was not always enough; inconclusive = no clear call, values can overlap the other calls
# PriA SSB inh – blocks PriA binding to SSB C-terminal tail. 430,000 tested, 0.6% active. AlphaScreen SSBct-PriA binding, biotinylated peptide. inhibition, % at 33 µM; in the data active = inhibition mostly above about 37%, no sharp cut-off; inactive = mostly below about 20%
# GDH-TPI counter-1 – inhibits GDH-TPI coupling enzymes, artifact for Mtb FBA screen | GDH-TPI coupled enzyme counterscreen, NADH absorbance | AID 588335 | inhibition, % at 4.8 µM | 360,000 tested, 1.2% active; in the data active = inhibition above about 30%
# Rv3671c protease – inhibitors of M. tuberculosis serine protease Rv3671c | inhibition, % at 5.96 µM | AID 2606 | P9WHR9 | 320,000 tested, 0.048% active; in the data active = inhibition above about 38%;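 also: extracellular domain of Rv3671c used as enzyme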
# Target sequence (P9WHR9 whole entry, looked up, the tested form may be a part): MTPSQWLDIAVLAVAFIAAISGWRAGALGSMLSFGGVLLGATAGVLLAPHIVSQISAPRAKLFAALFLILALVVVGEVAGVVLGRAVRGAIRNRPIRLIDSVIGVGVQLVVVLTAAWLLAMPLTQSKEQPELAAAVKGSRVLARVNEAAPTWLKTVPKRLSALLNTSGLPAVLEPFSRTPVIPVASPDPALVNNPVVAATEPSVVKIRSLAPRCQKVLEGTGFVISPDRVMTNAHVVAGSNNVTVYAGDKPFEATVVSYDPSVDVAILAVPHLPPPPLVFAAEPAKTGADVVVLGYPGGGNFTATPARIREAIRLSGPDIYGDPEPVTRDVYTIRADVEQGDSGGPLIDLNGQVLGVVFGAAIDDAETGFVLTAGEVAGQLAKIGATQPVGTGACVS
# Mtb betalactam – beta-lactam sensitization of Mtb H37Rv; 330,000 tested, 0.27% active; AID 434955; M. tuberculosis H37Rv growth with meropenem, percent inhibition; inhibition, % at 25 µM; call rule not given here;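 also: growth measured after seven days incubation then overnight dye step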
# Mtb FBA confirm – Mtb FBA inhibition, confirmed; 5,600 tested, 78% active; shares compounds with Mtb FBA inh; inhibition, % at 1 µM; purified M. tuberculosis FBA, fluorescence read-out
# GDH-TPI counter-2 – GDH-TPI inhibition counter-screen for FBA inhibitors; shares compounds with Mtb FBA inh; GDH-TPI coupled enzyme counterscreen, fluorescence; inhibition, % at 1 µM; 5,600 tested, 81% active; in the data active = inhibition above about 10%
# GDH-TPI DR – counter-screen for M. tuberculosis FBA inhibitors: GDH-TPI dose response; shares compounds with Mtb FBA inh; GDH-TPI coupled enzyme assay, fluorescence, artifact counterscreen; IC50, µM; 170 tested, 79% active; call rule not given here
# A number is an active result; . = inactive; ? = inconclusive; / = no result shown; + = active, no number. Most compounds without a hit are left out; they make up all but 3.2% or so of the library. Rule as the data show it, unless noted: active = inhibition above about 27%; inactive = the rest.
SMILES,Mtb FBA inh,UGM FP inh,PriA SSB inh,GDH-TPI counter-1,Rv3671c protease,Mtb betalactam,Mtb FBA confirm,GDH-TPI counter-2,others
COc1ccc2oc(C(=O)OCC(=O)NCC3CCCO3)c(C)c2c1 (stereo not given),36.0,.,.,.,.,.,90.9,81.4,
Cc1cc(NCCCO)n2nc(-c3cccs3)cc2n1,33.5,.,.,.,.,.,67.6,55.9,
COC(=O)C(=NNc1cccc(C)c1)N1CCCc2ccccc21,/,/,.,/,/,/,/,/,
Cc1ccc(NC(=O)CN2CCN(C(=O)c3ccco3)CC2)cc1,.,.,.,.,.,.,/,/,
CCOC(=O)CNc1c(-c2ccc(Cl)cc2)nc2cnccn12,68,.,.,.,.,.,56,50,
COc1ccccc1[C@@H]1C(c2cccc(C)c2)=NN(c2ccc(Br)cc2)[C@H]1C(=O)N1CCOC1=O,.,/,.,.,/,/,/,/,
COc1cc(/C=N/n2cc(-c3ccccc3)[nH]c2=S)cc(OC)c1O,42.9,.,/,.,.,.,79.9,64.0,
O=C1NC(C2CC3C=CC2C3)Nc2ccccc21 (stereo not given),63.1,/,/,.,/,/,+,172.1,
CCOc1ccc(S(=O)(=O)Nc2ccccc2C(=O)NCC2CCCO2)cc1 (stereo not given),31.0,.,.,.,.,.,148.2,108.1,
Cc1cc2ncc3c(n2n1)CCNC3,/,/,.,/,/,/,/,/,
OCCCNc1cc(-c2ccccc2)nc2cc(-c3ccc(F)cc3)nn12,58.9,.,.,.,.,.,102.0,77.5,
COC(CNC(=O)c1cnn2c(C)c(Cc3ccccc3)c(C)nc12)OC,78,.,.,.,.,.,.,.,
CCOc1ccccc1NC(=O)CN1CCN(Cc2ccccc2)CC1,.,.,.,.,.,.,/,/,
C=CCNC(=O)C(=O)NCC1CCCN1CC (stereo not given),.,.,.,.,.,.,/,/,
Cc1nc(NC(=O)c2ccc([N+](=O)[O-])cc2Cl)sc1C(=O)N(C)C,91,.,.,.,.,.,+,162,
CC(C)C(=O)Nc1ccc2c(c1)C(=O)N(CCC(=O)O)C2=O,40,.,.,.,.,.,97,81,
O=C(NC1CCCCC1)N(CCO)Cc1cc2cc3c(cc2[nH]c1=O)OCCO3,.,.,.,.,.,.,/,/,
O=C(NCC[C@H](O)c1ccoc1)C(=O)NCc1ccc(F)cc1,/,/,.,/,/,/,/,/,
CCOc1ccc(-c2noc(CSc3nc(CC)cc(=O)[nH]3)n2)cc1,/,/,.,/,/,/,/,/,
COc1ccc2nc(C)cc(C(=O)O)c2c1,79,.,.,.,.,.,.,.,GDH-TPI DR=2.3
O=C(Nc1ccc2c(c1)CCCN2C(=O)c1cccs1)c1c(F)cccc1Cl,98.8,.,.,.,.,.,+,199.5,
O=C(CCl)Nn1cnc2c(cnn2-c2ccc(F)cc2)c1=O,/,/,.,/,/,/,/,/,
O=C(CC(=O)NN=Cc1ccc(O)cc1)NN=Cc1ccc(O)cc1,/,/,.,/,/,/,/,/,
Cc1ccc2oc(-c3ccc(NC(=O)CC(C)C)cc3)nc2c1,30,.,.,.,.,.,39,36,
Cn1cc(/C=C(\NC(=O)c2ccccc2)C(=O)N2CCOCC2)c2ccccc21,.,.,.,.,.,.,/,/,
SMILES,Mtb FBA inh,UGM FP inh,PriA SSB inh,GDH-TPI counter-1,Rv3671c protease,Mtb betalactam,Mtb FBA confirm,GDH-TPI counter-2,others
Cc1cc(=O)n2[nH]c(-c3ccccc3)cc2n1,.,.,.,.,.,.,/,/,
Cc1nc2scc(C)n2c(=O)c1NC(=O)C(C)(C)C,/,/,.,/,/,/,/,/,
COc1cc(C=NNC(=S)NCCc2ccccc2)cc(OC)c1OC,/,/,.,/,/,/,/,/,
COC(=O)CSc1nccc(-c2ccc(F)cc2)c1C#N,.,.,.,.,.,.,/,/,
Cc1c(O)ccc2c3c(c(=O)oc12)CCC(C)C3 (stereo not given),103.1,.,.,.,.,.,+,+,
COc1ccc(-c2ccc(-c3noc(C4CCCCC4)n3)c(OC)n2)cc1,28.3,.,.,.,.,.,+,+,
Cc1ccc([N+](=O)[O-])cc1NC(=O)C(=O)NC1CCCCCC1,/,/,.,/,/,/,/,/,
N#Cc1cccc(OC(=O)C2CCN(C(=O)c3ccc(F)cc3)CC2)c1,.,/,/,.,/,/,/,/,
COC(=O)c1sc2ccccc2c1S(=O)(=O)Nc1cccc(C(F)(F)F)c1,/,/,.,/,/,/,/,/,
c1coc(C2Nc3ccccc3-c3nc4ccccc4n32)c1 (stereo not given),101,.,.,.,.,.,153,120,
O=C(c1c[nH]c(=O)c([N+](=O)[O-])c1)N1CCCCCC1,/,/,.,/,/,/,/,/,
Cc1c(C)c2ccc(OCC(=O)Nc3ccc(N4CCC(C)CC4)cc3)cc2oc1=O,.,.,.,.,.,.,/,/,
Cc1ccc(-n2nc3ccc(N)cc3n2)cc1,64,.,.,.,.,.,39,23,
Cc1cc(C(=O)Nc2nc(C)c(C(=O)N(C)C)s2)ccc1[N+](=O)[O-],.,.,.,.,.,.,/,/,
COc1ccc(Cn2nnnc2C(CC(C)C)N2CCN(c3ccccc3)CC2)cc1 (stereo not given),55,.,.,.,.,.,.,.,GDH-TPI DR=.
CN(C)c1ccc(O[C@H]2CCN(C(=O)Cc3cccs3)C2)nn1,/,/,.,/,/,/,/,/,
COc1ccc(CC(C)(N)C(=O)O)cc1OC (stereo not given),/,/,.,/,/,/,/,/,
COc1ccc(CC(=O)Nc2ccc(-c3cn4ccc(C)cc4n3)cc2)cc1,58,.,.,.,.,.,168,143,
CC(=O)C12CCCCC1CC1[C@@H]3CC(C)C4=CC(=O)CC[C@]4(C)C3CC[C@@]12C (stereo not given in full),34,/,.,.,/,/,187,175,
CSc1nnc(-c2ccc(S(=O)(=O)N3CCCC3)cc2)n1C,46.5,.,.,.,.,.,92.1,71.1,
Cn1nccc1-c1nnc(NC(=O)/C=C\c2ccc3c(c2)OCO3)o1,/,/,.,/,/,/,/,/,
CCN(CC)c1nc2cc(OC)ccc2cc1C#N,32,.,.,.,.,.,50,35,
Cn1c(=O)c2cc3ccccc3nc2n(C)c1=O,36,.,.,.,.,.,59,51,
COc1ccc(N2CCN(C(=O)c3nnn(-c4ccccc4)c3CSc3ncccn3)CC2)cc1,/,/,.,/,/,/,/,/,
CCCCN(CC)CCNC(=O)c1cc2c(=O)[nH]c3ccccc3c2s1,39,.,.,.,.,.,+,+,
SMILES,Mtb FBA inh,UGM FP inh,PriA SSB inh,GDH-TPI counter-1,Rv3671c protease,Mtb betalactam,Mtb FBA confirm,GDH-TPI counter-2,others
CCCCN(C)C(=O)c1cc2cc3cc(OC)ccc3nc2o1,73.7,.,.,.,.,.,166.4,126.6,
O=C(O)CCN1C(=O)C2CCCCC2C1=O (stereo not given),46,.,.,.,.,.,+,193,
Nc1ncnc2oc(-c3ccco3)c(-c3ccco3)c12,31,.,.,.,.,.,+,143,
O=C(/C=C/c1ccc(Cl)c(C(F)(F)F)c1)N1CCN(c2ccccn2)CC1,93,.,.,.,.,.,143,129,
Cc1cc(C(=O)NN=C/C=C/c2ccc3c(c2)OCO3)n[nH]1,/,/,.,/,/,/,/,/,
Cc1cc(N2CCN(C(=O)c3ccoc3)CC2)n2nc(-c3ccccc3)cc2n1,.,/,/,.,/,/,/,/,
Cc1sc(-c2cccnc2)nc1OC(=O)C1CC1,28.1,.,.,.,.,.,+,+,
